Rows were chosen to be rich in hits. Some 1.4% of all compounds tested hit in one or more screens of this group.
HSV augment: increases HSV replication in cells; HSV replication augmentation in cells, fold increase; maximum fold increase; 220,000 compounds, 0.005% hits; AID 1956; in the data active = maximum fold increase above about 1.5; tested in PC3 cells
Wee1 degr inh: inhibitors of human Wee1 degradation; P30291; HeLa Luc-Wee1K328M stability, luciferase luminescence; 100% = proteasome inhibitor MG132 effect; reporter increase, % at 5 µM; 220,000 compounds, 1.2% hits; AID 1321;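 active = activation above the mean of all tested compounds plus 3 SD, set per screening run, cut at about 8.8% in these data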;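 note: cells exposed to compound for 20 h before luminescence read; 0% = DMSO alone and 100% = MG132 at 30 µM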
Target sequence (P30291 whole entry K328M): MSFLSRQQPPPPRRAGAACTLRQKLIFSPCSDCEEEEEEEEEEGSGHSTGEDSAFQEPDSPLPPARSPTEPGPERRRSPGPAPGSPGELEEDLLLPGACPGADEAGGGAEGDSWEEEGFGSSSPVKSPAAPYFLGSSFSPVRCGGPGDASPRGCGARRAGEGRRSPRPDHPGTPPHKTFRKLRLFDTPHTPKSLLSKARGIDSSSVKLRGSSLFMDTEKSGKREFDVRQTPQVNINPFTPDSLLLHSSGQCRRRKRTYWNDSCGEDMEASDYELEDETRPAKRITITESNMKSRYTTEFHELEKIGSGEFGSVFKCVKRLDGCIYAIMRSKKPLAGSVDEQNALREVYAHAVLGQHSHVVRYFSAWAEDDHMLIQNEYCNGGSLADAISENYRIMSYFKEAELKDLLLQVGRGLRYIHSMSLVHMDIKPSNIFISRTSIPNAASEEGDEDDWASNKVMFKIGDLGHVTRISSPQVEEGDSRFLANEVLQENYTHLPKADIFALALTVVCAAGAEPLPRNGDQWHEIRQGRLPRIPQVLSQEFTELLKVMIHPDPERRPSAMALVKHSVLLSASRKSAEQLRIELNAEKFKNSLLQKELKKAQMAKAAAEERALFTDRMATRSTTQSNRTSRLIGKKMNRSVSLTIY
TNF death inh: blocks TNF-alpha induced death of Jurkat FADD-/- cells. Jurkat FADD-/- TNF necroptosis rescue, ATP luminescence, 24 h; 0 = TNF only, 100 = no-TNF cells. activation (protection from cell death), % at 10 µM. 220,000 compounds, 0.068% hits;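 active = activation, meaning protection from cell death, of at least 50% relative to plate controls; inactive = activation below 50%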;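 note: necroptosis triggered by 40 ng/mL TNF-alpha added together with compound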
V-ATPase pHluor: alters yeast V-ATPase proton transport. S. cerevisiae, pHLuorin cytosolic pH fluorescence. response, % at 10 µM. 350,000 compounds, 0.37% hits. AID 504577; in the data active = response mostly above about 7.3%, no sharp cut-off; inactive = mostly below about 5.4%; note: actives read high
zVAD death inh: blocks zVAD induced death of L929 cells | 220,000 compounds, 0.38% hits | L929 zVAD necroptosis rescue, ATP luminescence, 24 h; with zVAD 60 µM | AID 1377 | viability rescue, % at 10 µM;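 active = activation, scaled between plate controls, above about 75%, limit read from the data; inactive = activation under that limit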;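 note: 0% = zVAD with DMSO and 100% = DMSO alone without zVAD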
VATPase regulator: yeast V-ATPase proton transport regulation. 980 compounds, 2% hits. S. cerevisiae pHLuorin cytosolic pH. response, % at 10 µM. shares compounds with V-ATPase pHluor. AID 602197; in the data active = response above about 24%;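 note: plate controls were vehicle wells for no effect and positive control wells for full effect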
An asterisk follows results filed as active; i = inactive; . = not tested or not shown.

SMILES | HSV augment | Wee1 degr inh | TNF death inh | V-ATPase pHluor | zVAD death inh | VATPase regulator
Cn1cc(-c2cc(C(=O)O)on2)cn1 | i | -3 | 2 | 0 | 0 | .
COc1cccc(CN2CC(C(=O)N3CCN(C(C)C)CC3)CCC2=O)c1 (stereo not drawn) | . | . | . | -1 | . | .
Cn1c(=O)oc2cc(S(=O)(=O)Nc3ccc(F)cc3)ccc21 | . | . | . | 7.4* | . | 1
C(=C\c1ccccc1)/C=N/Nc1nc2ccccc2[nH]1 | i | 5 | -6 | 0 | 5 | .
CC(NC(=O)COC(=O)/C=C/c1cccc(C(F)(F)F)c1)c1ccccc1 (stereo not drawn) | i | 4 | 1 | 21* | 0 | -3
C[C@H](NC(=O)c1ccco1)C(=O)N1CCCC1 | . | . | . | 1 | . | .
O=C(Nc1cccc(C(=O)O)c1)/C(=C\c1ccc2c(c1)OCO2)NC(=O)c1ccc(Br)o1 | i | -3 | 0 | 7.5* | 0 | 4
Nc1cnn(C2OC(CO)C(O)C2O)c(=O)n1 (stereo not drawn) | i | -3 | 0 | 7.8* | 0 | 3
Cc1ccc(S(=O)(=O)NCC(=O)N2CCCCC2)cc1 | i | -1 | 1 | 12* | 0 | -42
COc1cccc(NCc2cc(=O)oc3cc(C)c(O)cc23)c1 | . | . | . | 2 | . | .
Cn1c2ccc(F)cc2c2nnc(SCC(=O)Nc3cccc(O)c3)nc21 | . | . | . | 11* | . | -1
Cc1ccnn1CC(=O)N/N=C/c1ccco1 | i | 2 | 0 | -2 | 0 | .
CCc1c(C)nc2c(C)cccc2c1SCCC#N | i | -2 | -1 | -3 | -1 | .
CCN(CC)C(=O)C1=C(C)N(Cc2ccccc2)C(=O)C(CC(=O)NC2CCCC2)C1 (stereo not drawn) | . | . | . | 7.1* | . | -1
CC(=NNC(=O)Cn1ccc(C(F)(F)F)n1)c1ccc(-n2ccnc2)cc1 | . | . | . | -1 | . | .
COc1ccc(OC)c(CNC(=O)C2CCN(S(C)(=O)=O)CC2)c1 | i | -5 | 3 | 11* | 2 | -1
CN(c1ccc(C(=O)N/N=C/c2cccc([N+](=O)[O-])c2)cc1)S(=O)(=O)c1ccccc1 | . | . | . | 0 | . | .
COc1cc2c(cc1OC)CN(CCC(C)c1ccc(Cl)cc1)CC2 (stereo not drawn) | . | . | . | 13* | . | 2
Cc1ccc(C)c(C(=O)COC(=O)C2CCN(c3ccc(C(F)(F)F)cn3)CC2)c1 | . | . | . | 0 | . | .
COc1ccc2cc(S(=O)(=O)N3CCN(C)CC3)ccc2c1 | i | -1 | 0 | 13* | -1 | -1
COc1ccc(N(CC(=O)N/N=C/c2cc(Br)c(C)o2)S(=O)(=O)c2ccc(NC(C)=O)cc2)cc1 | i | 0 | 2 | 11* | 2 | -2
N#C/C(=C\c1ccc([N+](=O)[O-])o1)c1nc2ccccc2[nH]1 | . | -2 | -8 | . | 46 | .
CCC(Cc1ccccc1)NC(=O)C1CC1 (stereo not drawn) | . | . | . | 2 | . | .
CN1CCCC(OC(=O)c2ccccc2F)C1 (stereo not drawn) | . | . | . | 9.4* | . | -2
CC(=O)Nc1nc(COc2ccc3ccccc3c2)cs1 | i | 7 | -1 | 7 | 0 | .
SMILES | HSV augment | Wee1 degr inh | TNF death inh | V-ATPase pHluor | zVAD death inh | VATPase regulator
Cc1ccc(C(=O)NNC(=O)CCn2nnc3ccccc32)cc1 | i | 1 | 2 | 11* | 4 | 4
CCCC(=O)OCC(=O)Nc1ccc2[nH]c(=O)[nH]c2c1 | i | 0 | -1 | -1 | 1 | .
CCN(C(=O)COC(=O)CNS(=O)(=O)c1ccc(C)cc1)C1CCS(=O)(=O)C1 (stereo not drawn) | . | . | . | -1 | . | .
COc1ccc(CC(=O)N2CC(=O)N(CCc3ccccc3)C(=O)C2)cc1 | i | -1 | 0 | 8.7* | 0 | -1
NC(=O)NOCc1ccc(F)cc1Cl | i | -1 | 1 | 0 | 28 | .
CC1(C)NC(=O)N(CC(=O)OCC(=O)Nc2cccc(S(N)(=O)=O)c2)C1=O | i | -1 | 0 | -3 | 0 | .
O=C(Nc1ccc(F)c(F)c1)C1CCN(S(=O)(=O)c2cccs2)CC1 | . | . | . | 8.3* | . | -5
CC(=O)c1cccc(NC(=O)c2ccc(NC(=O)CC3SC(N4CCCCC4)=NC3=O)cc2)c1 (stereo not drawn) | . | . | . | 5 | . | .
N#C/C(=C(/O)COc1ccc(Br)cc1)c1nnc2n1CCCCC2 | i | -2 | 1 | 7.5* | 1 | -1
Cc1csc(SCC(=O)NC2CCC(C)CC2)n1 (stereo not drawn) | . | . | . | 7.5* | . | -6
C=C1C(=O)O[C@@]23[C@H]1CC[C@@H](C)[C@@H]2CC[C@@]1(C)O[C@@H]31 | . | . | . | 23* | . | 0
CCc1ccc(C(O)(CNCc2ccccc2)c2ccccc2)cc1 (stereo not drawn) | . | . | . | -4 | . | .
Cc1cc(C(=O)COC(=O)c2ccc(N)c([N+](=O)[O-])c2)c(C)n1-c1ccc2c(c1)OCO2 | i | 4 | -4 | -3 | -1 | .
COc1ccc(NC(=S)NCc2ccco2)cc1 | . | -2 | -6 | 4 | 0 | .
CCN1CCCc2cc(CN(CCN3CCOCC3)C(=S)Nc3ccc(OC)c(OC)c3)ccc21 | i | -2 | 1 | 2 | 2 | .
COc1cc(C2NC(=O)NC(C)=C2C(=O)OCc2ccc(C)cc2)cc(OC)c1O (stereo not drawn) | i | 2 | -2 | 9.5* | 0 | 1
Cc1ccc(C(=O)Nc2cccc(C(F)(F)F)c2)cc1NC(=O)c1c[nH]c2cc(C(F)(F)F)ccc2c1=O | . | . | . | -1 | . | .
N/C(=N\O)c1ccc(N2CCN(c3ncccc3C(F)(F)F)CC2)nc1 | i | 1 | -24 | 26* | 0 | 1
O=C(CN1C(=O)/C(=C/c2ccccc2Cl)SC1=S)NC1CCS(=O)(=O)C1 (stereo not drawn) | . | . | . | 1 | . | .
CCC/C=C/c1ccc(CN2C(CC(C)C)C(=O)N(Cc3cn(CCC4OCCO4)nn3)CCS2(=O)=O)cc1 (stereo not drawn) | . | . | . | 9.2* | . | -3
Cc1occc1C(=O)N/N=C/c1sc(N2CCOCC2)nc1-c1ccccc1 | i | 6 | -2 | 10* | 1 | 1
Cc1ccc(S(=O)(=O)N2CCC(C(=O)NCCC3=CCCCC3)CC2)c(C)c1 | . | . | . | -5 | . | .

Screening data as filed in PubChem BioAssay.
